Assay results taken from PubChem BioAssay AID1508600 (Functional Genomics Laboratory (NCATS/FGL), 2020).
Out of some 53,000 sequences screened, about 3,700 (7%) were called active. This is one part of a sample in which actives are shown more often than they occur.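 Rule for the calls: active = gene knockdowns whose robust z-score for IL-1 alpha signal is at least 2 or at most -2, so actives lie on both sides; inactive = the rest.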

Assay: Components of the Cytosolic LPS Sensing Pathway: Gene Identification via Genome-wide siRNA Screen;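 note: robust z of the log signal after scaling to non-targeting control siRNA wells of the plate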
Details: RAW264.7 macrophages, IL-1a HTRF, actives lie on both sides, screened at 100 nM (by protocol), cells primed 5 h with Pam3CSK4 first
Procedure, shortened: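 Cells (RAW264.7, 1×10^4 per well) were transfected with siRNA at 100 nM and cultured 48h at 37 degrees C. Pam3CSK4 was added for 5 hours; LipidA transfection followed for 24 hour. IL-1a was then measured by HTRF.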
In the case of GCAGUUAUAUGCUCAAGAUTT against Pik3r3, the z-score is reported as 0.0211 (inactive).
For GGACAUUGACACUACUCCATT against Cyp2c55, the z-score was -0.519 (inactive).
For GGAAGACAGGGACAAUACCTT against Car15, the z-score was -2.36 (active).
With GGAGUUACCUUUCGAUAGGTT against Exoc5 the z-score was 0.648 (inactive).
For CGGGAAGCUAUCAUCAAAATT against Rgs13, the z-score was 0.12 (inactive).
For GGGACUCAACCUAUAUCUUTT against Gnpat, the z-score was 0.118 (inactive).
With GGGAGAGGACGACAUUUACTT against Otx2 the z-score was 0.645 (inactive).
With UCUUACAAACUAGCUCUCCTT against Crabp2 the z-score was -0.777 (inactive).
In the case of GGAAUUCCUCUGUAUGAAATT against Pgr, the z-score is reported as -0.824 (inactive).
With CGAGCUCAGGUGAGAAAUUTT against Pfpl the z-score was 0.924 (inactive).
With GGCACCAUCUAUUAUUUUCTT against Psmc3 the z-score was -2.45 (active).
In the case of GGUGGAAUUGAAGAGUUCATT against Rcor3, the z-score is reported as 0.24 (inactive).
With GGAUCUGAAGAUGAUGAACTT against Ces2e the z-score was 0.0623 (inactive).
With GGCUUGAGACUUAAAACGGTT against Lztfl1 the z-score was 0.583 (inactive).
In the case of CGGUUUACAUUCCUGACUUTT against Plekho2, the z-score is reported as 1.42 (inactive).
With GGUCCUGAUGUUGAAGGCATT against Rinl the z-score was 0.647 (inactive).
With CCAGACGCGUAACUGCUACTT against Cox6b2 the z-score was 3.26 (active).
In the case of GCUAAAAGGCUACGGGAGUTT against Bhlhe23, the z-score is reported as -0.266 (inactive).
With “GGACCUGCCAAAAGUUGUGTT against Uqcrc1” the z-score was -1.16 (inactive).
In the case of GCUCUGUUACUAUUUGAAUTT against Cts6, the z-score is reported as 0.137 (inactive).
With GUCCUAAAACGAGUGAGAGTT against Trib3 the z-score was -0.793 (inactive).
In the case of GCGAACAGUUGAAUAGAUUTT against Slc25a46, the z-score is reported as -0.108 (inactive).
For GUUUGUGCUGUUAGGUUUUTT against Olfr1347, the z-score was 2.46 (active).
For GCAGAUCACCUUUUGUUUATT against Gdap2, the z-score was 0.767 (inactive).
With CCUUCUAGACACCAUACCCTT against Pidd1 the z-score was 0.259 (inactive).
With ACCAGCACGACAGAUGCUATT against Pla2g12a the z-score was 3.15 (active).
In the case of CGCAACAGCUAGGAUUUUUTT against Me1, the z-score is reported as 0.193 (inactive).
For GGUAUACCAAGAAGCUAAGTT against Kctd14, the z-score was -0.855 (inactive).
With GGAACUGGCCAAUUACUACTT against Rdm1 the z-score was -1.29 (inactive).
For GGUGUGGACUAUGAUACCATT against Anxa9, the z-score was 0.984 (inactive).
